Source: PubChem BioAssay (NCI)
Values joined by “and” are separate entries in the source; they are usually repeats but may differ in a detail not shown here. Identical values can stand only once. Compounds without any hit were thinned out: in the full panel of roughly 83,000, 20% have a hit.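 Single-dose data. Exposure time 48 hours. Values below 10 considered active.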 Active and inactive are the calls of the source.

Each compound was assayed on A549/ATCC NSCLC (assay: NCI-60 one-dose screen, 48 h (100 = growth as untreated, 0 = no growth, -100 = all killed)). Conditions: 10 µM.
Protocol: Growth inhibition of the A549/ATCC human Non-Small Cell Lung tumor cell line is measured as a screen for anti-cancer activity. Cells are grown in 96 well plates and exposed to the test compound for 48 hours. Compounds are tested at a single concentration, which is 10^-5 M for most compounds. The reported endpoint is percent growth (GI% or GIPRCNT), where numbers from 0 - 100% represent growth inhibition, and numbers from -100% - 0 represent cell death. For example, a value of 40 represents 60% growth inhibition. A value of 0 means no net growth occurred over the course of the experiment. A value of -40 indicates 40% of cells at the beginning of the experiment died by the end of the experiment. A value of -100 means all cells are dead at the end of the experiment.
NCI-60 Human Tumor Cell Lines Screen was performed using the standard one-dose NCI protocol, which is described in more detail at https://dtp.cancer.gov/discovery_development/nci-60/default.htm.
Compounds with GIPRCNT values below 10 were considered active. Activity score was based on GIPRCNT using the following formula: […]
Score is 0 for GIPRCNT values of 100 or above, 50 for GIPRCNT values of 0, and 100 for GIPRCNT values of -100.

Row | SMILES | growth
1 | CC(C)=CCc1c2c(c(O)c3c1O[C@]14C(=C[C@@H]5C[C@H]1C(C)(C)O[C@@]4(C/C=C(/C)C(=O)O)C5=O)C3=O)C=CC(C)(C)O2 | -43.9% (active)
2 | COC1[C@@H]2C[C@H]3C(C)(C)O[C@@](C/C=C(/C)C(=O)O)(C2=O)[C@]32Oc3c(CC=C(C)C)c4c(c(O)c3C(=O)[C@H]12)C=CC(C)(C)O4 (stereo not given in full) | -20.3% (active)
3 | CC(C)(O)/C=C/C(=O)[C@](C)(O)[C@H]1[C@H](O)C[C@@]2(C)[C@H]3CC=C4[C@@H](C[C@H](O)C(=O)C4(C)C)[C@]3(C)C(=O)C[C@]12C | 10.1% (inactive)
4 | CC(=O)O[C@@H]1[C@@H]2O[C@H]2[C@@](C)(O)C(=O)[C@@H](C)C/C=C/[C@H]2[C@@H]3O[C@]3(C)[C@@H](C)C3[C@H](Cc4ccccc4)NC(=O)[C@@]312 (stereo not given in full) | 25.1% (inactive)
5 | CC1=C2C(=C[C@@](C)(COS(C)(=O)=O)[C@@H]2O)C(=O)[C@](C)(O)C12CC2 | 11.3% (inactive)
6 | N#Cc1c(-n2c(Br)c(Br)c3cc(Br)ccc32)[nH]c2c(Br)cc(Br)cc12 | 10.3% (inactive)
7 | C/C=C/CC(C)C(O)[C@H](NC(=O)[C@@H]1CCCN1C(=O)C(C)(C)NC(=O)CCCCCCC)C(=O)N[C@@](C)(CC)C(=O)N[C@@H](CCC(N)=O)C(=O)N[C@H](CCC(N)=O)C(=O)NC(C)(C)C(=O)NC(C)(C)C(=O)N[C@@H](CCC(N)=O)C(=O)N[C@H](CC(C)C)C(=O)N[C@H](CO)CC(C)C (stereo not given in full) | 109% (inactive) and 30% (inactive)
8 | C/C=C/CC(C)C(O)[C@H](NC(=O)[C@@H]1CCCN1C(=O)C(C)(C)NC(=O)CCCCCCCCC)C(=O)NC(C)(C)C(=O)N[C@@H](CCC(N)=O)C(=O)N[C@H](CCC(N)=O)C(=O)NC(C)(C)C(=O)NC(C)(C)C(=O)N[C@@H](CCC(N)=O)C(=O)N[C@H](CC(C)C)C(=O)N[C@H](CO)CC(C)C (stereo not given in full) | 49.3% (inactive) and 26.3% (inactive)
9 | COc1cc(C)c(-c2ccc(OC)c(=O)cc2C)c(OC)c1OC | 17.6% (inactive) and 98.4% (inactive)
10 | CC1=C2C(=C[C@@](C)(COC(=O)c3ccc(S(=O)(=O)F)cc3)[C@@H]2OC(=O)c2ccc(S(=O)(=O)F)cc2)C(=O)[C@](C)(O)C12CC2 | 2.93% (active)
11 | CN1C(=O)[C@]23SSC1(C)C(=O)N2[C@H]1Nc2ccccc2C1([C@@]12c4ccccc4N[C@@H]1N1C(=O)C4(C)SS[C@]1(C(=O)N4C)[C@H]2O)[C@@H]3O (stereo not given in full) | -86.9% (active)
12 | COc1cc2c(cc1OC)[C@@H]1N(CC2)C(=O)c2ccccc2[C@@]1(C)C(=O)O | 111% (inactive)
13 | CC1=C2C(=C[C@@](C)(COC(=O)c3ccc(S(=O)(=O)F)cc3)[C@@H]2O)C(=O)[C@](C)(O)C12CC2 | -11% (active)
14 | COc1cccc2c1cc([N+](=O)[O-])c1c(C(=O)O)cc3c(c12)OCO3 | 100% (inactive)
15 | C[C@@H]1CCC/C=C/[C@H]2C[C@@H](O)C[C@@H]2[C@@H](O)/C=C/C(=O)O1 | 16.1% (inactive)
16 | CCC(C)[C@H]1C(=O)O[C@H](C(C)C)C(=O)N(C)[C@@H](C(C)C)C(=O)O[C@H](C(C)C)C(=O)N(C)[C@@H](C(C)C)C(=O)O[C@H](C(C)C)C(=O)N1C (stereo not given in full) | 14.5% (inactive)
17 | C=C1[C@@H](C)C2[C@H](Cc3ccccc3)NC(=O)[C@]23[C@H](OC(C)=O)/C=C/[C@@](C)(O)C(=O)[C@@H](C)C/C=C/[C@H]3[C@@H]1O (stereo not given in full) | 22.7% (inactive)
18 | COc1cc2c(O[C@@H]3OC[C@H](OC(C)=O)[C@H](OC(C)=O)[C@H]3O)c3c(c(-c4ccc5c(c4)OCO5)c2cc1OC)C(=O)OC3 | 12.4% (inactive)
19 | CN(CCF)/N=N/c1nc[nH]c1C(N)=O | 98.8% (inactive)
20 | CC1=C[C@H]2O[C@@H]3C[C@H]4OC(=O)/C=C\C=C\[C@H]([C@@H](C)O)OCC[C@@H](C)[C@H](O)C(=O)OC[C@@]2(CC1)[C@]4(C)[C@]31CO1 | -21.1% (active)

Row | SMILES | growth
21 | CC1=C[C@H]2O[C@@H]3C[C@@H](O)[C@](C)([C@@]2(C)CC1)[C@@]31CO1 | 16.2% (inactive)
22 | CC1=C(CCC=NNC(N)=O)C2=C(C)C3(CC3)[C@@](C)(O)C(=O)C2=C1 | 4.54% (active)
23 | COC(=O)[C@H]1[C@@H](O)[C@@]2(O)c3c(OC)cc(OC)cc3O[C@@]2(c2ccc(OC)cc2)[C@@H]1c1ccccc1 | -14.9% (active)
24 | C/C=C/CC(C)C(O)[C@H](NC(=O)[C@@H]1CCCN1C(=O)C(C)(C)NC(=O)CCCCCCCCC)C(=O)N[C@@](C)(CC)C(=O)N[C@@H](CCC(N)=O)C(=O)N[C@H](CCC(N)=O)C(=O)NC(C)(C)C(=O)NC(C)(C)C(=O)N[C@@H](CCC(N)=O)C(=O)N[C@H](CC(C)C)C(=O)N[C@H](CO)CC(C)C (stereo not given in full) | 78.8% (inactive) and 99.8% (inactive)
25 | C/C=C\C(=O)O[C@@H]1CC2O[C@@H]3C=C(C)C(=O)C[C@]3(C)[C@]1(C)[C@]21CO1 | -5.19% (active)
26 | C/C=C/CC(C)C(O)[C@H](NC(=O)[C@@H]1CCCN1C(=O)C(C)(C)NC(=O)CCCCCCCCC)C(=O)N[C@@](C)(CC)C(=O)N[C@@H](CCC(N)=O)C(=O)N[C@H](CCC(N)=O)C(=O)NC(C)(C)C(=O)N[C@@](C)(CC)C(=O)N[C@@H](CCC(N)=O)C(=O)N[C@H](CC(C)C)C(=O)N[C@H](CO)CC(C)C (stereo not given in full) | 103% (inactive) and 26.2% (inactive)
27 | CC(=O)O[C@@H]1C[C@H]2O[C@@H]3C=C(C)CC[C@]3(C)[C@]1(C)[C@]21CO1 | 12.8% (inactive)
28 | N#Cc1nc(-c2ccccc2)oc1N1CCC(S(=O)(=O)F)CC1 | 102% (inactive)
29 | CC1=C2C(=C[C@@](C)(C=O)[C@@H]2O)C(=O)[C@](C)(O)C12CC2 | 8.13% (active)
30 | CCCCCCCCCC(=O)N[C@@](C)(CC)C(=O)N1CCC[C@H]1C(=O)N[C@@H](CC(C)C)C(=O)N[C@@](C)(CC)C(=O)N[C@@H](CCC(N)=O)C(=O)N[C@H](CCC(N)=O)C(=O)NC(C)(C)C(=O)NC(C)(C)C(=O)N[C@@H](CCC(N)=O)C(=O)N[C@H](CC(C)C)C(=O)N[C@H](CO)CC(C)C | -48.6% (active) and -38% (active)
31 | CC1=C(CN(O)C(N)=O)C2=C(C)C3(CC3)[C@](C)(O)C(=O)C2=C1 | 0.401% (active)
32 | CC1=C2C(=O)[C@](C)(CO)C=C2C(=O)[C@](C)(O)C12CC2 | 13.2% (inactive)
33 | NC1CCc2cc(O)c(O)cc2C1 (stereo not given) | 82.3% (inactive)
34 | O=C(CCCc1ccc(N(CCCl)CCCl)cc1)OCc1ccccc1 | 78.9% (inactive)
35 | Cc1ccc(CNc2nc3ccc(OC/C(=C/F)CN)cc3o2)cn1 | 95.6% (inactive)
36 | CC1=C[C@H]2O[C@@H]3C[C@H]4OC(=O)/C=C\C=C\[C@H]([C@@H](C)O)OCC/C(C)=C/C(=O)OC[C@@]2(CC1)[C@]4(C)[C@]31CO1 | -25.6% (active)
37 | C[C@@H]1C[C@H]2C(=O)O[C@@H](C)C(NC(=O)[C@H](Cc3cc(F)cc(F)c3)NC(=O)Nc3ccc(OS(=O)(=O)F)cc3)C(=O)N3CCC[C@H]3C(=O)N3CCO[C@H](C)[C@H]3C(=O)N[C@@H](CO)C(=O)N2C1 (stereo not given in full) | 31% (inactive)
38 | COc1cc2c(O[C@@H]3OC[C@H](O)[C@H](O)[C@H]3O)c3c(c(-c4ccc5c(c4)OCO5)c2cc1OC)C(=O)OC3 | 91% (inactive)
39 | CC1=C(CN(O)C(N)=O)C2=C(C)C3(CC3)[C@@](C)(O)C(=O)C2=C1 | -8.35% (active)
40 | COc1cc(OC)c(S(=O)(=O)N(CCCl)CCCl)cc1C(=O)/C=C/c1ccc(Cl)cc1 | 71.5% (inactive)
